Data published in PubChem BioAssay.
The source made the active and inactive calls.

What was measured:
[1] = system: PRMT1 (protein arginine N-methyltransferase 1); test: small molecules binding arginine methyltransferase PRMT1 – biochemical, small-molecule microarray, 635 nm fluorescence, primary screen (AID 1088); settings: higher = more signal;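 note: binding of Prmt1 protein to compounds spotted on small-molecule microarray slides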
[2] = growth effects on S. cerevisiae YJM789 – YJM789 clinical isolate, OD600, 24 h, basal, primary screen (AID 1089); settings: higher = more signal, called active from +8 up or from −8 down;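 note: growth of clinical yeast isolate S. cerevisiae YJM 789 seeded 1000 cells per well; test concentration not given here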
[3] = S. pombe growth modifiers, basal conditions – strain 972, OD600, 24 h, no modulator, primary screen (AID 1090);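 note: basal condition with compound alone and no growth modifier present; test concentration not given here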; settings: S. pombe 972 growth, higher = more signal, called active from +8 up or from −8 down
[4] = budding yeast growth modifiers under rapamycin – strain BY4716, OD600, 96 h, primary screen (AID 1091); note: test concentration not given here; settings: S. cerevisiae BY4716 + rapamycin, higher = more signal, called active from +8 up or from −8 down
[5] = target: Torsin-1A-interacting protein 2 (Homo sapiens) (UniProt Q8NFQ8); test: small molecules binding lysate-expressed LULL1 – cell lysate, human LULL1 lysate, 635/667 nm fluorescence, primary screen (AID 1092); settings: small-molecule microarray, hLULL1 lysate binding, 635 nm fluorescence; higher = more signal;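 note: probe is lysate of COS7 cells overexpressing human LULL1; score merges per-feature 667 nm fluorescence with signal-to-noise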
Sequence of Torsin-1A-interacting protein 2 (Homo sapiens) (Q8NFQ8 whole entry, looked up): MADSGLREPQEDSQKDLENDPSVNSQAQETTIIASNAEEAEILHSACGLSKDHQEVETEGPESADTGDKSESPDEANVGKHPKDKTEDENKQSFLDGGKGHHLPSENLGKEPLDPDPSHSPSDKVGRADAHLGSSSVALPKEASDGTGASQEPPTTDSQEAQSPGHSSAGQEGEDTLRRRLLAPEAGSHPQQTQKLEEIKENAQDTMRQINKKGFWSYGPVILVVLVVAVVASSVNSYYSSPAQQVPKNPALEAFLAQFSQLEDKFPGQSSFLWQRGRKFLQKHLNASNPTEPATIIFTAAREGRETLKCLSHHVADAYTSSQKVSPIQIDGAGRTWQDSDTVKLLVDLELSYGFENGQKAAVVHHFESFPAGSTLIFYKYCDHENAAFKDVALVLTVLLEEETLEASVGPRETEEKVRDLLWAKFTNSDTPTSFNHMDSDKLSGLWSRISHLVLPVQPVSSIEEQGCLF

[6] = optical density change of DRC41 E. coli – strain DRC41, OD650, 24 h, E. coli filamentation project, primary screen (AID 1093);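 note: MC1000 strain lacking acrAB efflux and sulA so SOS filamentation is blocked; test concentration not given here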; settings: E. coli DRC41 growth, higher = more signal, called active from +8 up or from −8 down
[7] = probe aLefty2 binding to arrayed compounds – biochemical, biotinylated probe, 635/667 nm fluorescence, primary screen (AID 1094); settings: small-molecule microarray, higher = more signal;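 note: score merges spot fluorescence near 667 nm with spot signal-to-noise ratio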
[8] = system: Noggin (protein binding on small-molecule microarray); test: small molecules binding Noggin protein – biochemical, 635/667 nm fluorescence, primary screen (AID 1095); settings: 635 nm fluorescence, higher = more signal;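 note: score merges 667 nm feature fluorescence with signal to noise over triplicate slides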
[9] = target: Neurogenic locus notch homolog protein 3 (Homo sapiens) (UniProt Q9UM47); test: small molecules binding NOTCH3 protein – biochemical, 635/667 nm fluorescence, primary screen (AID 1096); settings: small-molecule microarray, 635 nm fluorescence, higher = more signal
Sequence of Neurogenic locus notch homolog protein 3 (Homo sapiens) (Q9UM47 whole entry, looked up): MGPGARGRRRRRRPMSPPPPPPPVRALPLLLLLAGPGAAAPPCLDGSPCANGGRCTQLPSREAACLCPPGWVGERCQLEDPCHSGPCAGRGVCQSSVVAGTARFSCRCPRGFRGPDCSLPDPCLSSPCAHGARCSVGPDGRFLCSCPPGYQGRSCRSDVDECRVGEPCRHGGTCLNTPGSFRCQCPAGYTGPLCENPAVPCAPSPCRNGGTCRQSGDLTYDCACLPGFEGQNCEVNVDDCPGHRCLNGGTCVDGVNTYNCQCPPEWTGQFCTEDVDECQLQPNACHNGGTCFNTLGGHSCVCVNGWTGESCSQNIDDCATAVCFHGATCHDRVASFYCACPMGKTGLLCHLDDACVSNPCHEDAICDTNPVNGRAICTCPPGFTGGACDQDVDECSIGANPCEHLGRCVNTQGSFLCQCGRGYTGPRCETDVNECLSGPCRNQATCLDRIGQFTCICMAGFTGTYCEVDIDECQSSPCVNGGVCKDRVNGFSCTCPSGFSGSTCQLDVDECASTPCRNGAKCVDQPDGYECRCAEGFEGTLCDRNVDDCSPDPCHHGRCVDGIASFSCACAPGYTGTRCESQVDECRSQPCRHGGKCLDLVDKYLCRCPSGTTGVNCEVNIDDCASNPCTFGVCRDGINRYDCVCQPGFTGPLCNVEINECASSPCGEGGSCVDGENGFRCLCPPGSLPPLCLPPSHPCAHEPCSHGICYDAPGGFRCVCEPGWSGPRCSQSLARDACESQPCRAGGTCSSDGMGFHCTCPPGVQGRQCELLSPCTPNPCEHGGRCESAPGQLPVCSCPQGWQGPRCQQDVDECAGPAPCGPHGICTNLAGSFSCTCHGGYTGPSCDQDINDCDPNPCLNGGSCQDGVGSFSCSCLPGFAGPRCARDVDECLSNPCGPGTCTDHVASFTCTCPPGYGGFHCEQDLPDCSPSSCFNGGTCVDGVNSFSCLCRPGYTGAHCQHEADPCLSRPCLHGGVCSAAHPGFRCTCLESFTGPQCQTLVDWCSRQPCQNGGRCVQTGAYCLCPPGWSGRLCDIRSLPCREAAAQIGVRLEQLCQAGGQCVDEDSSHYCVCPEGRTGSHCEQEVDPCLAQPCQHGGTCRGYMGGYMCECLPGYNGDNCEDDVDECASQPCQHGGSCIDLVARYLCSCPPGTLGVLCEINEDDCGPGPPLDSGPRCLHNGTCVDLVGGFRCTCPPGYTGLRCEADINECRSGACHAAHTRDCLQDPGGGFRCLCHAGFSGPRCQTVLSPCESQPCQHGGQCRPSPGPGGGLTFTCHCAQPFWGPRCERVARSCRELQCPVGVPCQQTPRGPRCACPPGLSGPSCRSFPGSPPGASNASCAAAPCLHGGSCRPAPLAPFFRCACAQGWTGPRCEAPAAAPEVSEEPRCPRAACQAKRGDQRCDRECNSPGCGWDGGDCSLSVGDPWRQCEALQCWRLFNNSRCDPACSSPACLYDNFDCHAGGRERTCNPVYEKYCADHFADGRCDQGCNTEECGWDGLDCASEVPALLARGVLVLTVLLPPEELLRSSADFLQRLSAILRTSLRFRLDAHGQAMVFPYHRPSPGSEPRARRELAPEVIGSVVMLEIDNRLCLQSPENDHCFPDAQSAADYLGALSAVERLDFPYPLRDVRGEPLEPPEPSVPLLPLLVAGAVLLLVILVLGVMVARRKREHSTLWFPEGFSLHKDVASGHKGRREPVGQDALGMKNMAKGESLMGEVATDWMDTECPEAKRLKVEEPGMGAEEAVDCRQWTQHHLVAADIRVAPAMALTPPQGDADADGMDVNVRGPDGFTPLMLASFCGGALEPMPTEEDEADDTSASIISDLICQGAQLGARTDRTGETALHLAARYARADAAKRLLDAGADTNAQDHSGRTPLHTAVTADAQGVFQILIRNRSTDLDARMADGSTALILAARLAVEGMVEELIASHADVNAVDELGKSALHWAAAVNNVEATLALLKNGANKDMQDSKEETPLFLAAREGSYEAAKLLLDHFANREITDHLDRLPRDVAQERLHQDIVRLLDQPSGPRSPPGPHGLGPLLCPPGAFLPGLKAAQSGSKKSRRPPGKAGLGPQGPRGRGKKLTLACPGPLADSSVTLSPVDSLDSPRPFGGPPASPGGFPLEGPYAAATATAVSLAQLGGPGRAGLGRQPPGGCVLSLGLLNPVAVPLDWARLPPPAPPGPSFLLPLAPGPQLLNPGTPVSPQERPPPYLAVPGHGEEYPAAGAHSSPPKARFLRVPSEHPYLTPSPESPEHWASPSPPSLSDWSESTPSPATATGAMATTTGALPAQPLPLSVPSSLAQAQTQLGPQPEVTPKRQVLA

[10] = probe aEGFR binding to arrayed compounds – biochemical, biotinylated probe, 635/667 nm fluorescence, primary screen (AID 1097); settings: small-molecule microarray, higher = more signal;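 note: probe is a biotinylated anti-EGFR antibody binding compounds printed on slides; score combines fluorescence near 667 nm and signal to noise of each spot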

SMILES: COc1ccc(COC(=O)NN=C2C[C@@H](O)[C@@H](O)[C@@H]3[C@@H]4C(=O)N(c5ccc(F)cc5F)C(=O)[C@@H]4CC[C@H]23)cc1
- composite z-score [1]: 0.0093
- z-score [2]: 0.201 (inactive)
- z-score [3]: -4.12 (inactive)
- z-score [4]: -0.971 (inactive)
- composite z-score [5]: 0.142
- z-score [6]: 0.0412 (inactive)
- composite z-score [7]: 0.469
- composite z-score [8]: -0.186
- composite z-score [9]: -0.425
- composite z-score [10]: -0.171

SMILES: CCOC(=O)[C@H](Cc1ccccc1)NC(=O)CCC1CC(OC(=O)NCCc2ccc(F)cc2)CC2(CCCC(COC(=O)NCCc3ccc(Cl)cc3)O2)O1 (stereo not given in full)
- composite z-score [1]: 1.13
- z-score [2]: 0.154 (inactive)
- z-score [3]: 1.04 (inactive)
- z-score [4]: 0.851 (inactive)
- composite z-score [5]: 1.83
- z-score [6]: 0.822 (inactive)
- composite z-score [7]: -0.174
- composite z-score [8]: 0.658
- composite z-score [9]: 0.924
- composite z-score [10]: -0.0687

SMILES: COc1ccc(O[C@@H]2[C@H](O)CO[C@@H]2C=Cc2ccccc2)cc1
- composite z-score [1]: 0.123
- z-score [2]: -0.565 (inactive)
- z-score [3]: -1.51 (inactive)
- z-score [4]: 0.0945 (inactive)
- composite z-score [5]: 0.11
- z-score [6]: 0.0038 (inactive)
- composite z-score [7]: -0.238
- composite z-score [8]: 0.135
- composite z-score [9]: 0.0877
- composite z-score [10]: -0.163

SMILES: O=C1[C@H]2[C@H]3[C@H](O)[C@H](O)CC(=NOC[C@@H](O)COCc4ccco4)[C@H]3CC[C@H]2C(=O)N1C[C@@H]1CCCO1
- composite z-score [1]: 0.629
- z-score [2]: -0.193 (inactive)
- z-score [3]: 0.236 (inactive)
- z-score [4]: -0.318 (inactive)
- composite z-score [5]: -0.884
- z-score [6]: 0.0018 (inactive)
- composite z-score [7]: -0.138
- composite z-score [8]: 0.759
- composite z-score [9]: 0.28
- composite z-score [10]: 0.0872

SMILES: CCc1cc2c(nc1CC)CCN(CCC(C)=NO[C@H](C)c1cn([C@@H]3COC[C@H]3O)nn1)C2
- composite z-score [1]: -0.104
- z-score [2]: 0.485 (inactive)
- z-score [3]: 0.308 (inactive)
- z-score [4]: 0.668 (inactive)
- composite z-score [5]: -0.179
- z-score [6]: -0.216 (inactive)
- composite z-score [7]: -0.0936
- composite z-score [8]: 0.0613
- composite z-score [9]: 0.551
- composite z-score [10]: 0.0004

SMILES: COC(=O)CC=C[C@@H](C)[C@@H](C=NO[C@H](C)c1cn([C@H](CO)Cc2ccccc2)nn1)NS(=O)(=O)c1ccc(C)cc1
- composite z-score [1]: 0.915
- z-score [2]: -0.798 (inactive)
- z-score [3]: 0.359 (inactive)
- z-score [4]: -0.824 (inactive)
- composite z-score [5]: 0.786
- z-score [6]: -0.297 (inactive)
- composite z-score [7]: -0.0407
- composite z-score [8]: 0.857
- composite z-score [9]: -0.0329
- composite z-score [10]: 0.168

SMILES: CON=C[C@@H](C)[C@H](OCc1ccccc1)C(C)C
- composite z-score [1]: -1.25
- z-score [2]: 0.0195 (inactive)
- z-score [3]: -0.596 (inactive)
- z-score [4]: 0.772 (inactive)
- composite z-score [5]: -0.618
- z-score [6]: -0.718 (inactive)
- composite z-score [7]: -0.149
- composite z-score [8]: 0.314
- composite z-score [9]: -0.154
- composite z-score [10]: -0.158

SMILES: CCN1C(=O)[C@H]2[C@H]3[C@H](O)[C@H](O)CC(=NOCC(C)C)[C@@H]3CC[C@H]2C1=O
- composite z-score [1]: 1.55
- z-score [2]: -0.132 (inactive)
- z-score [3]: -0.666 (inactive)
- z-score [4]: -0.242 (inactive)
- composite z-score [5]: 2.08
- z-score [6]: -0.637 (inactive)
- composite z-score [7]: -0.0898
- composite z-score [8]: 1.11
- composite z-score [9]: 1.12
- composite z-score [10]: 0.051

SMILES: C[C@@H]1CC[C@H]2C(=O)O[C@@H](COc3ccc(C(C)(C)C)cc3)CN2[C@@H]1c1ccc(Br)cc1
- composite z-score [1]: -0.118
- z-score [2]: 0.228 (inactive)
- z-score [3]: -0.492 (inactive)
- z-score [4]: 0.147 (inactive)
- composite z-score [5]: -0.158
- z-score [6]: -0.0121 (inactive)
- composite z-score [7]: 0.464
- composite z-score [8]: -0.835
- composite z-score [9]: -0.91
- composite z-score [10]: -0.0946
